Assay results reported in ChEMBL document CHEMBL1157539, “Thousands of chemical starting points for antimalarial lead identification” (Nature, 2010).

Key:
Format in all cases: functional
Plasmodium falciparum [1] = test: GSK_TCMDC: Inhibition of Plasmodium falciparum 3D7 in whole red blood cells, using parasite LDH activity as an index of growth. Test compounds present at 2uM
Plasmodium falciparum [2] = test: GSK_TCMDC: Inhibition of Plasmodium falciparum Dd2 in whole red blood cells, using parasite LDH activity as an index of growth. Test compounds present at 2uM
HepG2 = test: GSK_TCMDC: Percent inhibition of human HepG2 cell line. Test compounds present at 10uM.

`Cc1ccc(NC(=O)Nc2ccc(S(=O)(=O)c3ccc(NC(=O)Nc4ccc(C)c(Cl)c4)cc3)cc2)cc1Cl` was tested. Which Inhibition (Plasmodium falciparum [1]) did it give?
Its Inhibition is 99%.

What about the Inhibition (Plasmodium falciparum [2]) of the same compound?
The Inhibition was 42%.

What about the Inhibition (HepG2) of the same compound?
The Inhibition was 49%.

What does the source list for `CC(C)C[C@H](NC(=O)c1cc2ccccc2s1)C(=O)N[C@H]1CCN(Cc2ccc(OC[C@@H]3CCCN3C)c(Cl)c2)C1.O=C(O)C(F)(F)F`?
Inhibition (Plasmodium falciparum [1]): 100%; Inhibition (Plasmodium falciparum [2]): 81%; Inhibition (HepG2): 83%

Which results are given for `CCOc1ccc(C(C)NC(=O)Cc2ccccc2F)cc1OCC` (configuration not stated)?
Inhibition (Plasmodium falciparum [1]): 96%; Inhibition (Plasmodium falciparum [2]): 44%; Inhibition (HepG2): 15%

Which Inhibition (Plasmodium falciparum [1]) does the source give for `COc1ccc2nccc([C@@H](O)CN3CCC(NCCNc4cccc(F)c4)CC3)c2c1.CS(=O)(=O)O` here?
Its Inhibition is 98%.

What about the Inhibition (Plasmodium falciparum [2]) of the same compound?
Its Inhibition is 73%.

And the Inhibition (HepG2)?
Its Inhibition is 11%.

What does the source list for `Cn1cnc2nc(NCCc3ccccc3)nc(NCc3cccc4ccccc34)c21`?
Inhibition (Plasmodium falciparum [1]): 95%; Inhibition (Plasmodium falciparum [2]): 98%; Inhibition (HepG2): 16%

With `CC(NC(=O)c1ccc(O)c(-c2ccc(Cl)c(Cl)c2)c1)C(=O)NCCN1CCCCC1` (configuration not stated) as the compound, how does the Inhibition (Plasmodium falciparum [1]) read?
Its Inhibition is 97%.

And the Inhibition (Plasmodium falciparum [2])?
Its Inhibition is 3%.

What about the Inhibition (HepG2) of the same compound?
Its Inhibition is 0%.

What does the source list for `CN1CCN(c2ccnc3ccc(NC(=O)Nc4ccc(-c5ccncc5)c(C(F)(F)F)c4)cc23)CC1`?
Inhibition (Plasmodium falciparum [1]): 99%; Inhibition (Plasmodium falciparum [2]): 99%; Inhibition (HepG2): 12%

How did the Inhibition (Plasmodium falciparum [1]) turn out when `CCN(CC)c1nc(N)c2c(N)nc3c(c2c1C#N)C(=O)CN3Cc1ccccc1` was run?
Its Inhibition is 96%.

What about the Inhibition (Plasmodium falciparum [2]) of the same compound?
The Inhibition was 96%.

And the Inhibition (HepG2)?
The Inhibition was 26%.

With `O=C(Nc1ccc(Cl)cc1)N[C@H]1CCN(Cc2ccc(OCCCN3CCCCC3)cc2)C1` as the compound, how does the Inhibition (Plasmodium falciparum [1]) read?
The Inhibition was 100%.

What about the Inhibition (Plasmodium falciparum [2]) of the same compound?
Its Inhibition is 0%.

What about the Inhibition (HepG2) of the same compound?
Its Inhibition is 29%.
